“And” between values parts separate entries of the source, which are not always exact repeats. Equal values may be shown once. The whole screen tested about 5,500 compounds, of which about 2,000 (36%) were called active. Inconclusive results (about 18%) are left out. No stated cut-off is given here; in the data, active means normalized growth mostly below about 0.91 (no sharp cut-off); inconclusive means no clear call, values can overlap the other calls; inactive means mostly above about 0.92. The list shows a part of the results.
Assay: chemical genetic growth profiling, strain panel (AID 1159580);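 further: tested at 20 µM; growth read once vehicle control cultures reached saturation at 30 °C; 1 = growth at the plate median or of vehicle wells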
Conditions: S. cerevisiae deletion strains, growth OD

Measured: normalized growth

CN1CCc2cccc3c2C1Cc1ccc(O)c(O)c1-3 (stereo not drawn)
active: locus YAL021C, strain ccr4, stronger effect = lower value 0.83 | locus YAL026C, strain drs2, stronger effect = lower value 0.862 | locus YAL030W, strain snc1, stronger effect = lower value 0.866 | locus YBL061C, strain skt5, stronger effect = lower value 0.865 | locus YBR023C, strain chs3, stronger effect = lower value 0.85 | locus YBR231C, strain swc5, stronger effect = lower value 0.785 | locus YBR279W, strain paf1, stronger effect = lower value 0.924 | locus YCL011C, strain gbp2, stronger effect = lower value 0.883 | locus YCL061C, strain MRC1 (second series), stronger effect = lower value 0.611 | locus YDR069C, strain doa4, stronger effect = lower value 0.573 | locus YDR297W, strain sur2, stronger effect = lower value 0.88 | locus YDR334W, strain swr1, stronger effect = lower value 0.873 | locus YDR363W, strain ESC2, stronger effect = lower value 0.823 | locus YDR392W, strain spt3, stronger effect = lower value 0.534 | locus YER015W, strain faa2, stronger effect = lower value 0.784 | locus YER155C, strain BEM2 (second series), stronger effect = lower value 0.861 | locus YFR010W, strain ubp6, stronger effect = lower value 0.882 | locus YGL173C, strain kem1, stronger effect = lower value 0.725 | locus YHR013C, strain ard1, stronger effect = lower value 0.818 | locus YHR027C, strain rpn1, stronger effect = lower value 0.826 | locus YHR142W, strain chs7, stronger effect = lower value 0.867 | locus YJL095W, strain BCK1 (second series), stronger effect = lower value 0.906 | locus YJL164C, strain tpk1, stronger effect = lower value 0.874 | locus YJL166W, strain qcr8, stronger effect = lower value 0.742 | locus YJL187C, strain SWE1, stronger effect = lower value 0.887
inactive: locus YAL013W, strain DEP1, stronger effect = lower value 1.01 | locus YAL040C, strain CLN3, stronger effect = lower value 0.989 | locus YBR009C, strain hhf1, stronger effect = lower value 0.929 | locus YBR021W, strain FUR4, stronger effect = lower value 1.01 | locus YBR171W, strain sec66, stronger effect = lower value 0.949 | locus YBR229C, strain ROT2, stronger effect = lower value 1.01 | locus YCL016C, strain dcc1, stronger effect = lower value 0.925 | locus YCL029C, strain bik1, stronger effect = lower value 0.995 | locus YCL069W, strain vba3, stronger effect = lower value 0.978 | locus YCR088W, strain abp1, stronger effect = lower value 0.986 | locus YDL005C, strain med2, stronger effect = lower value 1.02 | locus YDL035C, strain GPR1, stronger effect = lower value 1.04 | locus YDL040C, strain nat1, stronger effect = lower value 0.977 | locus YDL074C, strain BRE1, stronger effect = lower value 1.01 | locus YDL101C, strain DUN1, stronger effect = lower value 1.01 | locus YDL134C, strain PPH21, stronger effect = lower value 1.03 | locus YDL185W, strain tfp1, stronger effect = lower value 1 | locus YDL192W, strain arf1, stronger effect = lower value 0.997 | locus YDR001C, strain nth1, stronger effect = lower value 1.01 | locus YDR101C, strain arx1, stronger effect = lower value 0.973 | locus YDR137W, strain rgp1, stronger effect = lower value 0.996 | locus YDR159W, strain sac3, stronger effect = lower value 0.987 | locus YDR162C, strain NBP2, stronger effect = lower value 1.03 | locus YDR195W, strain ref2 1.02 | locus YDR318W, strain mcm21, stronger effect = lower value 0.992 | locus YDR335W, strain msn5, stronger effect = lower value 0.923 | locus YDR388W, stronger effect = lower value 0.993 | locus YDR502C, strain sam2, stronger effect = lower value 0.999 | locus YEL003W, strain gim4, stronger effect = lower value 0.942 | locus YEL037C, strain rad23, stronger effect = lower value 0.962 | locus YEL061C, strain CIN8 (second series), stronger effect = lower value 0.971 | locus YEL061C, strain CIN8, stronger effect = lower value 1.01 | locus YER002W, strain NOP16, stronger effect = lower value 0.982 | locus YER016W, strain bim1, stronger effect = lower value 0.979 | locus YER110C, stronger effect = lower value 0.985 | locus YER111C, strain swi4, stronger effect = lower value 0.996 | locus YER155C, strain BEM2, stronger effect = lower value 1 | locus YER167W, strain BCK2, stronger effect = lower value 1.03 | locus YGL078C, strain dbp3, stronger effect = lower value 0.983 | locus YGL086W, strain mad1, stronger effect = lower value 1 | locus YGL167C, strain pmr1, stronger effect = lower value 0.985 | locus YGL227W, strain vid30, stronger effect = lower value 1.02 | locus YGL240W, strain doc1, stronger effect = lower value 0.929 | locus YGL248W, strain PDE1, stronger effect = lower value 1.01 | locus YGL253W, strain hxk2, stronger effect = lower value 0.969 | locus YGR135W, strain pre9, stronger effect = lower value 1 | locus YGR229C, strain SMI1, stronger effect = lower value 1.02 | locus YGR252W, strain gcn5, stronger effect = lower value 1.01 | locus YHR030C, strain SLT2, stronger effect = lower value 1.01 and 1.02 | locus YHR079C, strain IRE1 (second series), stronger effect = lower value 0.994 | locus YHR079C, strain IRE1, stronger effect = lower value 1.05 | locus YHR094C, strain hxt1, stronger effect = lower value 0.99 | locus YHR129C, strain ARP1, stronger effect = lower value 1.01 | locus YHR200W, strain rpn10, stronger effect = lower value 0.997 | locus YIL066C, strain RNR3, stronger effect = lower value 1.03 | locus YIL073C, strain SPO22, stronger effect = lower value 1.03 | locus YIL125W, strain kgd1, stronger effect = lower value 0.989 | locus YIR030C, strain dcg1, stronger effect = lower value 1 | locus YJL092W, strain hpr5, stronger effect = lower value 0.979 | locus YJL095W, strain BCK1, stronger effect = lower value 0.998 and 1.04 | locus YJL115W, strain asf1, stronger effect = lower value 0.999 | locus YJL129C, strain trk1, stronger effect = lower value 1.07 | locus YJL134W, strain LCB3, stronger effect = lower value 1 | locus YJL154C, strain vps35, stronger effect = lower value 1.01 | locus YJL168C, strain set2, stronger effect = lower value 0.989 | locus YJL187C, strain SWE1 (second series), stronger effect = lower value 1.01 | locus YJR043C, strain POL32, stronger effect = lower value 1.03 | locus YJR066W, strain TOR1, stronger effect = lower value 0.989

Source: PubChem BioAssay AID1159580 (chemical genetic matrix, 2015)
